From PubChem BioAssay AID602193 (The Scripps Research Institute Molecular Screening Center, 2012)
About 410 (26%) of roughly 1,600 compounds were called active. Not all results are given here. A number with no mark means an inactive call.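 Rule for the calls: active = mean inhibition over triplicates above the low-control well mean plus 3 SD, set per campaign (cut at about 13% in these data); inactive = the rest.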

Experiment: nonselective cAMP signaling inhibitors, parental cells, counter-screen for MC4R biased antagonist project, cell-based, TR-FRET, U2OS, forskolin, triplicate (AID 602193);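 note: signal is single emission at 671 nm which falls as cellular cAMP rises; 0% = forskolin-stimulated wells and 100% = buffer without forskolin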
Conditions: LANCE TR-FRET, at 6.5 µM, stronger effect = higher value

SMILES	inhibition
O=C(NC1=CC(=O)c2ccccc2C1=O)c1ccccc1	-5.71%
COc1ccc(C(C)C)cc1S(=O)(=O)Nc1ncn[nH]1	0.13%
COc1ccc(CCNC(=O)COC(=O)c2cnc(Cl)c(Cl)c2)cc1	17.2% (active)
COc1ccccc1N(CC(=O)N/N=C(\C)c1ccccc1O)S(=O)(=O)c1ccc(C)cc1	5.78%
O=C(OCC(=O)N1CCCCCC1)c1cnc(Cl)c(Cl)c1	21.2% (active)
CCOC(=O)C(C)n1cnc2sc(C)c(C)c2c1=O (centres undefined)	4.97%
CN(C)C(CNC(=O)CCCOc1ccccc1)c1ccco1 (centres undefined)	-0.67%
Cc1ccc(C(C(=O)NCC2CCCO2)N(C(=O)c2snc(C(N)=O)c2N)c2ccc(C(C)C)cc2)o1 (centres undefined)	0.79%
Cc1ccc(S(=O)(=O)N(C)CC(=O)OCC(=O)Nc2ccccc2)cc1	14.4% (active)
COc1ccc2oc(N)c(C=O)c(=O)c2c1	-1.23%
COC(=O)[C@H](Cc1ccccc1)NC(=O)[C@@H]1C[C@H]1[C@@H](NC(=O)OCc1ccccc1)c1ccccc1	12%
COCCCNC(=O)/C(C#N)=C/c1c(N2CCCCCC2)nc2ccccn2c1=O	9.32%
O=C(Nc1ccc(F)c([N+](=O)[O-])c1)C1CC(=O)N(Cc2ccccc2)C1 (centres undefined)	8.59%
Cc1ccc(OCC(=O)Nc2ccc(NC(=O)c3cccs3)cc2)c(C)c1	-2.94%
N#C/C=C1\Sc2ccccc2C(=O)N1CC(=O)N1CCN(S(=O)(=O)c2ccccc2)CC1	7.11%
CCCCOC(=O)CNc1nnc(SCC(=O)OCC)[nH]c1=O	34.4% (active)
O=S(=O)(NCc1ccco1)c1cnc(Cl)c(Cl)c1	21.1% (active)
O=C(COC(=O)Cn1cnc2ccccc2c1=O)NCC12CC3CC(CC(C3)C1)C2	19% (active)
Cc1ccc(NC(=O)COC(=O)CNC(=O)c2ccc(Cl)cc2Cl)cc1S(=O)(=O)N1CCOCC1	7.9%
Cc1ccc(C)c(S(=O)(=O)N2CCN(CC(=O)Nc3ccc([N+](=O)[O-])cc3)CC2)c1	-1.3%
O=C(Nc1nccs1)c1cc(S(=O)(=O)N2CCOCC2)c(Cl)cc1Cl	10.5%
Cc1ccc(Sc2ccc(NC(=O)c3ccc(F)cc3)cc2C#N)cc1	5.25%
CC(NS(=O)(=O)c1ccc(Br)cc1)C(=O)NCC1CCCO1 (centres undefined)	4.96%
Cc1ccc(S(=O)(=O)N(C)CC(=O)OCC(=O)N2CC(=O)Nc3ccccc32)cc1	17.6% (active)
